# A number with no mark means an inactive call. Records with an inconclusive call do not appear. Where a call stands in place of a potency, no number is given. Active and inactive are the calls of the source. The call rests on the fitted dose curve; in most records, active means well fitted curve in the direction sought with a large enough effect in the repeat runs; inconclusive means weak or mixed curves; inactive means no such curve, though single readings can be large; an effect the other way counts as inactive or inconclusive.
# Tests used:
# [1] = qHTS RealTime-Glo MT Cell Viability Assay in HepG2 cells - 40 hour (AID 1224870); further: nearly all actives have a fitted effect of over 50% in size
# Procedure, shortened: (§1)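 HepG2 cells mixed with RealTime-Glo MT reagents (NanoLuc plus cell-permeant prosubstrate) were seeded at 600 cells/well, incubated 5 h at 37 C/5% CO2, then pinned with compounds in DMSO; nonlytic luminescence tracked viability during 40 h treatment.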
# [2] = A CellTox Green Cytotoxicity Assay to monitor cytotoxicity in HEK293 cells - 40 hour (AID 1224871); further: nearly all actives have a fitted effect of over 45% in size; further: potency means the concentration at half of the fitted maximal effect
# Procedure, shortened: (§2)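 HEK293 cells, 600/well, were preincubated 5 hours and then exposed to compounds at 37 C for up to 40 hours. A cell-impermeant cyanine dye staining dead-cell DNA was read by fluorescence at 0, 8, 16, 24, 32 and 40 h time points.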
# [3] = qHTS RealTime-Glo MT Cell Viability Assay in HEK293 cells - 16 hour (AID 1224872); further: top concentration of the series differs between compounds; nearly all actives have a fitted effect of over 50% in size
# Procedure, shortened: (§3)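 Tox21 10K qHTS, HEK293, 600 cells/well, RealTime-Glo reagent co-dispensed with cells; 5 h preincubation, compound by pintool, 37 C, luminescence at 0–40 h.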
# [4] = qHTS RealTime-Glo MT Cell Viability Assay in HepG2 cells - 8 hour (AID 1224873); further: nearly all actives have a fitted effect of over 55% in size
# Procedure, shortened: as §1
# [5] = qHTS RealTime-Glo MT Cell Viability Assay in HEK293 cells - 40 hour (AID 1224874); details: RealTime-Glo luminescence; max response: hits give low values; further: nearly all actives have a fitted effect of over 50% in size
# Procedure, shortened: (§4)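 600 cells/well were plated with the nonlytic NanoLuc/prosubstrate reagent, pre-incubated 5 h, then given 23 nL of compound in DMSO. Incubation at 37 C for 40 h, with luminescence from viable-cell-reduced substrate read repeatedly from 0 h.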
# [6] = A CellTox Green Cytotoxicity Assay to monitor cytotoxicity in HepG2 cells - 16 hour (AID 1224876); further: nearly all actives have a fitted effect of over 45% in size; further: potency means the concentration at half of the fitted maximal effect
# Procedure, shortened: (§5)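 HepG2 cells, 600/well, preincubated 5 h with CellTox Green dye, then exposed to Tox21 compounds in DMSO at 37 C for up to 40 h. Dead-cell DNA fluorescence read at the indicated time point.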
# [7] = qHTS RealTime-Glo MT Cell Viability Assay in HepG2 cells - 32 hour (AID 1224877); further: nearly all actives have a fitted effect of over 55% in size
# Procedure, shortened: (§6)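 Cells + NanoLuc/prosubstrate dispensed (600 cells/well) → 5 h at 37 C/5% CO2 → compounds in DMSO transferred → 40 h incubation at 37 C, luminescence read at 0, 8, 16, 24, 32, 40 h.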
# [8] = A CellTox Green Cytotoxicity Assay to monitor cytotoxicity in HepG2 cells - 24 hour (AID 1224878); further: nearly all actives have a fitted effect of over 45% in size; further: potency means the concentration at half of the fitted maximal effect
# Procedure, shortened: as §5
# [9] = A CellTox Green Cytotoxicity Assay to monitor cytotoxicity in HepG2 cells - 40 hour (AID 1224879); further: nearly all actives have a fitted effect of over 40% in size; further: potency means the concentration at half of the fitted maximal effect
# Procedure, shortened: as §5
# [10] = qHTS RealTime-Glo MT Cell Viability Assay in HEK293 cells - 0 hour (AID 1224880); further: top concentration of the series differs between compounds; nearly all actives have a fitted effect of over 45% in size
# Procedure, shortened: as §4
# [11] = A CellTox Green Cytotoxicity Assay to monitor cytotoxicity in HEK293 cells - 32 hour (AID 1224881); further: nearly all actives have a fitted effect of over 40% in size
# Procedure, shortened: as §2
# [12] = A CellTox Green Cytotoxicity Assay to monitor cytotoxicity in HepG2 cells - 0 hour (AID 1224882); further: nearly all actives have a fitted effect of over 35% in size; further: potency means the concentration at half of the fitted maximal effect
# Procedure, shortened: as §5
# [13] = A CellTox Green Cytotoxicity Assay to monitor cytotoxicity in HepG2 cells - 32 hour (AID 1224883); further: nearly all actives have a fitted effect of over 50% in size
# Procedure, shortened: as §5
# [14] = A CellTox Green Cytotoxicity Assay to monitor cytotoxicity in HEK293 cells - 8 hour (AID 1224884); further: nearly all actives have a fitted effect of over 35% in size; further: potency means the concentration at half of the fitted maximal effect
# Procedure, shortened: as §2
# [15] = qHTS RealTime-Glo MT Cell Viability Assay in HepG2 cells - 16 hour (AID 1224885); further: nearly all actives have a fitted effect of over 50% in size
# Procedure, shortened: as §6
# [16] = qHTS RealTime-Glo MT Cell Viability Assay in HEK293 cells - 24 hour (AID 1224886)
# Procedure, shortened: as §3
# [17] = qHTS RealTime-Glo MT Cell Viability Assay in HEK293 cells - 8 hour (AID 1224887)
# Procedure, shortened: as §4
# [18] = A CellTox Green Cytotoxicity Assay to monitor cytotoxicity in HEK293 cells - 16 hour (AID 1224888); further: nearly all actives have a fitted effect of over 35% in size
# Procedure, shortened: as §2
# [19] = qHTS RealTime-Glo MT Cell Viability Assay in HepG2 cells - 0 hour (AID 1224889); further: nearly all actives have a fitted effect of over 50% in size
# Procedure, shortened: as §6
# [20] = A CellTox Green Cytotoxicity Assay to monitor cytotoxicity in HEK293 cells - 24 hour (AID 1224875)
# Procedure, shortened: as §2
SMILES,Potency [1],Potency [2],Potency [3],Potency [4],max response [5] [%],Potency [6],Potency [7],Potency [8],Potency [9],Potency [10],Potency [11],Potency [12],Potency [13],Potency [14],Potency [15],Potency [16],Potency [17],Potency [18],Potency [19],Potency [20]
CC(=O)NNC(C)=O,inactive,inactive,inactive,inactive,0.186,inactive,inactive,inactive,inactive,inactive,inactive,inactive,inactive,inactive,inactive,inactive,inactive,inactive,inactive,
CC1CCCO1 (configuration not stated),inactive,inactive,inactive,inactive,5.81,inactive,inactive,inactive,inactive,inactive,inactive,inactive,inactive,,inactive,inactive,inactive,inactive,inactive,
CCCCCCC(O)CCOC(C)=O (configuration not stated),inactive,inactive,inactive,inactive,0.328,inactive,inactive,inactive,inactive,inactive,inactive,,inactive,inactive,inactive,inactive,inactive,inactive,inactive,
CC(=O)OCCC1CCCCC1,inactive,inactive,inactive,inactive,6.39,,inactive,,,inactive,inactive,inactive,,inactive,inactive,inactive,,inactive,inactive,inactive
O=S(=O)(O)CO,inactive,inactive,inactive,inactive,4.46,,inactive,,inactive,inactive,inactive,inactive,,inactive,inactive,inactive,inactive,inactive,inactive,inactive
O=C(O)c1cc(Cl)cc(Cl)c1O,inactive,inactive,inactive,inactive,-0.228,inactive,inactive,inactive,inactive,inactive,inactive,inactive,inactive,inactive,inactive,inactive,inactive,inactive,inactive,
Cc1ccccc1S(N)(=O)=O,inactive,inactive,inactive,inactive,8.27,,,inactive,inactive,inactive,inactive,inactive,inactive,inactive,inactive,inactive,inactive,inactive,inactive,inactive
CCN(CC)C(=O)/C(C#N)=C/c1cc(O)c(O)c([N+](=O)[O-])c1,inactive,inactive,inactive,inactive,29.1,,inactive,,inactive,inactive,inactive,,inactive,inactive,inactive,inactive,inactive,inactive,inactive,inactive
CCCCCCCCCCCCCCCCCC(=O)OCC(CC)CCCC (configuration not stated),inactive,inactive,inactive,inactive,2.92,,inactive,inactive,inactive,inactive,inactive,inactive,inactive,,inactive,inactive,inactive,inactive,inactive,inactive
C1=CCC2CC=CC2C1 (configuration not stated),inactive,inactive,inactive,inactive,16.8,,,inactive,inactive,inactive,inactive,inactive,inactive,inactive,inactive,inactive,inactive,inactive,inactive,inactive
CC(C)OC(=O)c1ccccc1C(=O)OC(C)C,inactive,inactive,inactive,inactive,-14,inactive,inactive,inactive,inactive,inactive,inactive,,inactive,inactive,inactive,inactive,,inactive,inactive,
O=C(O)CCC(=O)OC[C@@H](NC(=O)C(Cl)Cl)[C@H](O)c1ccc([N+](=O)[O-])cc1,inactive,21.3 µM (active),inactive,inactive,5.1,9.52 µM (active),inactive,19 µM (active),19 µM (active),inactive,,19 µM (active),,21.3 µM (active),inactive,inactive,inactive,,inactive,
O=C(O)CCS,inactive,inactive,inactive,inactive,7.66,inactive,inactive,inactive,inactive,inactive,inactive,inactive,inactive,inactive,inactive,inactive,inactive,inactive,inactive,
CC(C)C1CCC(C(=O)N[C@H](Cc2ccccc2)C(=O)O)CC1 (some centres not stated),inactive,inactive,inactive,inactive,3,,inactive,inactive,inactive,inactive,inactive,,inactive,inactive,inactive,inactive,inactive,inactive,inactive,inactive
